Screening results as filed in PubChem BioAssay.
BAZ2B inh: inhibitors of human BAZ2B bromodomain; AlphaScreen BAZ2B-H3K14Ac peptide displacement; 360,000 tested, 4.4% active; Q9UIF8; AID 504333; Potency, µM (titrated, usually from 114 µM), for the others: top-dose activity change, negative = inhibition, most hits filed as inhibitors; also: % is scaled to controls: 0 for no effect and ±100 for the full control effect; nearly all actives have a fitted effect of over 60% in size
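Inhibition is scored as reduced AlphaScreen emission. The BAZ2B/b-H3(5-23)K14Ac complex (50 nM each) in PBS pH 7.4, 0.01% Tween-20 meets compound (up to 110 uM) for 30 min at RT before bead addition.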
HP1b chromo inh: HP1-beta chromodomain-methylated histone interaction inhibition; Potency, µM (doses to about 114 µM), for the others: at the highest dose activity change, negative = inhibition, usual class: inhibitors; AlphaScreen HP1-beta / biotin-H3K9me3 peptide binding; P83916; 390,000 tested, 0.56% active; AID 540317; also: nearly all actives have a fitted effect of over 70% in size
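HP1-beta protein (50 nM final) preincubated 30 min at room temperature with biotinylated H3(1-18)K9me3 peptide (50 nM) in PBS pH 7.4, 0.01% Tween-20, then compound added for 30 min. AlphaScreen streptavidin donor/nickel chelate acceptor beads (10 ug/mL final), 30 min dark, luminescence read.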
JMJD2A Tudor inh: inhibitors of human JMJD2A Tudor domain; 390,000 tested, 4.4% active; Potency, µM (top dose mostly 114 µM), without a hit: at the highest dose activity change, negative = inhibition, actives largely listed as inhibitors; O75164; AID 504339; AlphaScreen JMJD2A-Tudor / H3K4me3 peptide binding; also: % is scaled to controls: 0 for no effect and ±100 for the full control effect; nearly all actives have a fitted effect of over 50% in size
Sfp inh: Sfp phosphopantetheinyl transferase inhibition. Q9F4F7. AID 1490. Biochemical Sfp PPTase activity, qHTS. 310,000 tested, 3.5% active. Potency, µM, for inactives: largest response in the series, negative = inhibition, actives largely listed as inhibitors;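 also: the enzyme is Sfp with the accession as filed and its product quenches rhodamine fluorescence; 0% = enzyme reaction without inhibitor and -100% = no enzyme wells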
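Fluorescence-quenching assay: 15 nM Sfp-PPTase preincubated 15 min at room temperature with compound, then 5 uM rhodamine-CoA and 12.5 uM BHQ-2-labelled YbbR peptide added. Fluorescence (ex 525/em 598 nm) read at start and after 30 min; difference gives rate.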
G9a inh: inhibitors of human histone lysine methyltransferase G9a; Q96KQ7; G9a H3K9 monomethylation, AlphaScreen, 2 h; Potency, µM (highest dose often 102 µM), inactives show at the highest dose activity, negative = inhibition, hits mostly inhibitors; 350,000 tested, 8.8% active; AID 504332; also: % is scaled to controls: 0 for no effect and ±100 for the full control effect; nearly all actives have a fitted effect of over 75% in size
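Compounds were preincubated with 20 nM G9a for 15 min, after which biotinylated H3K9 peptide (500 nM) and SAM (20 uM) started a 2 h room-temperature reaction. Monomethylated product was quantified by antibody-based AlphaScreen chemiluminescence.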
PLK1 PBD inh: PLK1 (human) polo-box domain binding inhibition; 360,000 tested, 2.8% active; AID 720504; Plk1 PBD binding of FITC phosphopeptide, fluorescence polarization; Potency, µM, without a hit: max response, negative = inhibition, usual class: inhibitors; also: series mostly up to about 57 µM; % is scaled to controls: 0 for no effect and ±100 for the full control effect; nearly all actives have a fitted effect of over 65% in size
Target sequence (P53350 whole entry, looked up, the tested form may be a part): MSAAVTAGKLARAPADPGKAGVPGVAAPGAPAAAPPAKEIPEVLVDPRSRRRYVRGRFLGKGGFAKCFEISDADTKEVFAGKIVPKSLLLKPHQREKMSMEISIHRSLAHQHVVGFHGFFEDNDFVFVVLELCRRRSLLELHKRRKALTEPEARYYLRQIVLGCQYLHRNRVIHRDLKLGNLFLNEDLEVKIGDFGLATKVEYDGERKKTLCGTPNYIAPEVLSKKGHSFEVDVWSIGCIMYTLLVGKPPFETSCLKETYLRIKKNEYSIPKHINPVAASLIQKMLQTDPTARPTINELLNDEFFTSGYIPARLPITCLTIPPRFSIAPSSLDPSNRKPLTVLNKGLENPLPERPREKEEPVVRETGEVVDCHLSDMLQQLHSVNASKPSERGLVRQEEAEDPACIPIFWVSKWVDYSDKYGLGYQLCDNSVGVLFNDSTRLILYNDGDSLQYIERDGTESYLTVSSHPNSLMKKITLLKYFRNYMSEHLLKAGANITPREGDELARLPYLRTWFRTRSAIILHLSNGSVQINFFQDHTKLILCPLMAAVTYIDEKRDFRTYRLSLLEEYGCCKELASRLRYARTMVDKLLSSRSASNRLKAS
* = called active by the depositor; u = inconclusive; x = not tested or not shown; ! = not active in a repeat; [ ] = dose if it differs, or a comment. In the library only some 12% were active in any assay of this set; here they are far more common. Calls follow the shape of the dose curve; as a rule, active = well fitted curve in the direction sought with a large enough effect; inconclusive = small, poorly fitted or top-dose-only effect, or another doubt; inactive = no such curve, though single readings can be large; an effect the other way counts as inactive or inconclusive. Potency is read from the fitted curve at half-maximal effect.

SMILES	BAZ2B inh	HP1b chromo inh	JMJD2A Tudor inh	Sfp inh	G9a inh	PLK1 PBD inh
O=C(COC(=O)CCc1nc2ccccc2c(=O)[nH]1)NC(=O)NC1CCCC1	-1%	33%	-31%	1%	10µM*	-14%
CNc1ncnc(Sc2nc(N)nc3nc[nH]c23)c1[N+](=O)[O-]	x	28%	32µM*	x	x	u
CC1CCC(=NNS(=O)(=O)c2ccc([N+](=O)[O-])cc2)CC1 (stereo not given)	x	0%	-15%	x	x	-13%
O=C(Cc1ccc2c(c1)CCCC2)Nc1ccccc1Br	-5%	-18%	25%	-2%	45µM*	24µM*
Cc1n(-c2ccccc2)c2ccc(Cl)cc2[n+]1CCO	-17%	-20%	u	-9%	8.9µM*	-7%
O=C(CSCc1ccc(F)cc1)NCc1ccc(F)cc1	0%	28%	100µM*!	22%	18%[59 µM]	-13%
Cc1ccc(C(c2c(NC(=O)c3ccco3)sc(C)c2C)N2CCOCC2)cc1 (stereo not given)	x	x	x	x	x	-8%
CC(=O)Nc1ccc(OC(F)(F)C(F)F)c(NC(C)=O)c1	u	8%	-12%	22%	-9%	-10%
Cc1cs/c(=N\N=C2CCCCC2)n1Cc1ccco1	45µM*	u	u	6%	u	-4%
Cc1n[nH]c(=O)c2c(NC(=O)CSc3c(Cl)cccc3Cl)oc(C)c12	11%	20%	-11%	x	13µM*	u
CCCCCn1c(CN2CC(C)OC(C)C2)nc2c1c(=O)n(C)c(=O)n2C (stereo not given)	7%	35%	2%	25%	40µM*	-2%
Cc1cccc(NC(=O)CSc2nc3sc(C)cc3c(=O)n2C)c1	x	-28%[57 µM]	u	x	x	27µM*
Cc1cnc(CNc2ccnc(-c3cccc(NS(C)(=O)=O)c3)n2)cn1	x	x	x	3%	-7%[0.501 µM]	x
O=S(=O)(c1ccc2nc(COc3ccccc3)[nH]c2c1)N1CCOCC1	u	47%	-23%	11%	50µM*	-7%
O=C(Cn1nnc2ccccc21)c1ccccc1	6%	24%	-2%	16%	u	-5%
O=C(Nc1ccccc1N1CCCC1)C1CCCO1 (stereo not given)	-28%	27%	-13%	x	28µM*	-11%
CCOc1ccc(-n2cc(-c3ccccc3)c3c(=O)[nH]cnc32)cc1	u	u	u	-9%	45µM*	-4%
Cc1ccc2c(c1)c(-c1csc(N)n1)c(C)n2C	u	u	u	1%	45µM*	-6%
CC(C)OC(=O)CSc1nnc(-c2cnccn2)n1Cc1ccco1	u	23%	-22%	-6%	-36%[59 µM]	-9%
CCOc1ccc(C(=O)NCC(c2ccc(Cl)cc2)N2CCCCC2)cc1 (stereo not given)	-19%	39%	-18%	x	-1%[59 µM]	x
O=C1CSC(=S)N1/N=C/c1ccc(C(F)(F)F)cc1	-15%	12%	-31%	-5%	79µM*	u
Cc1c(Cc2ccccc2)sc(/N=C/c2c(O)ccc3ccccc23)c1C(N)=O	u	u	u	35µM*	3.2µM*	u
O=C(CN1CCN(c2ccccn2)CC1)NCCc1ccccc1	3%	46%	-14%[11.4 µM]	-1%	11%[59 µM]	-13%
COc1ccccc1N1CCN(C(=O)c2ccc3nc[nH]c3c2)CC1	4%	51%	-1%	0%	8%[59 µM]	-6%
Cc1cc(C2(c3ccc(O)c(C)c3)OC(=O)c3ccccc32)ccc1O	50µM*	-25%	u	-4%	u	-9%
SMILES	BAZ2B inh	HP1b chromo inh	JMJD2A Tudor inh	Sfp inh	G9a inh	PLK1 PBD inh
Cc1ccc(S(=O)(=O)N2CCCC(C(=O)N3CCN(c4ccccc4)CC3)C2)cc1 (stereo not given)	-33%	5%	-23%	7%	-1%	-1%
CC(C)c1onc(C(=O)Nc2ccc3c(c2)OCO3)c1[N+](=O)[O-]	-25%	-4%	-27%	4%	u	-12%
COC(=O)c1sccc1S(=O)(=O)N(CC(=O)NCc1ccc(C)cc1)c1ccccc1	-10%	-18%	-16%	x	12%[59 µM]	x
Cc1ccc(NC(=O)C2C3CCC(O3)C2C(=O)O)cc1C (stereo not given)	-36%	26%	-4%	-10%	x	-7%
CC(=O)C1=C(C)N=c2s/c(=C/c3ccc4c(c3)OCO4)c(=O)n2C1c1ccc(N(C)C)cc1 (stereo not given)	x	u	-26%[11.4 µM]	x	x	27µM*
O=C(Nc1ccc(N2CCOCC2)cc1)c1ccccc1SCC(=O)N1CCCC1	-7%	12%	-19%	-10%	7.1µM*	-28%
CCN(CC)CCOc1ccccc1C(C)=O	50µM*	u	18µM*	-15%	11µM*	-12%
COc1ccc(CCNC(=O)C(NS(=O)(=O)c2ccc3c(c2)CCN3C(C)=O)C(C)C)cc1OC (stereo not given)	-19%	x	x	15%	40µM*	x
O=C(NCCC1=CCCCC1)c1ccc2c(c1)N(Cc1ccc(F)cc1)C(=O)c1ccccc1S2(=O)=O	-14%	36%	3%	x	4%[59 µM]	x
Cc1ccc(C)c(CN2C(=O)c3ccccc3S(=O)(=O)c3ccc(C(=O)N4CCN(C)CC4)cc32)c1	89µM*	4%[57 µM]	-17%	9%	2%[59 µM]	-11%
CNC(=O)CSc1nnc(COc2ccc([N+](=O)[O-])cc2)n1C	56µM*	60%	-6%	-18%	19%[59 µM]	-7%
Nc1ccc(N2CCCCC2)cc1N1CCCCC1	35µM*	u	28µM*	32µM*	2.5µM*	-8%
O=C(CSCc1cc(=O)n2nc(C3CC3)sc2n1)Nc1ccccc1Cl	-16%	19%	-2%	8%	51%	-4%
CCOc1ccc(NC(=O)NCCN2CCN(c3cccc(C)c3C)CC2)cc1	-17%	27%	-8%	8%	-4%	2%
COc1cc(-c2nc3ccccc3nc2-c2ccc(O)c(OC)c2)ccc1O	-9%	3%	-29%	2%	x	4%
Cc1nc(Nc2ccc(Cl)cc2Cl)sc1C(=O)Nc1ccccc1	-4%	17%	-10%	8%	21%[59 µM]	-4%
CCc1nc2ccc(C(=O)NCCN3CCNC3=O)cn2c1N(CC)CCOC	x	x	x	x	x	-5%
CCCCS(=O)(=O)N1CCCC(C(=O)Oc2ccc(Cl)cc2)C1 (stereo not given)	-3%	75%	4%	24%	39%	-8%
C=CC[C@@H]1C=C[C@@H](O/N=C2/C[C@@H](O)[C@@H](O)[C@@H]3[C@@H]4C(=O)N(CC)C(=O)[C@H]4CC[C@@H]23)[C@@H](CO)O1	x	x	x	19%	x	x
CC(C)CN1C(=O)NC(NC(=O)c2cccs2)(C(F)(F)F)C1=O (stereo not given)	-1%	29%	-1%	14%	2%[59 µM]	-4%
c1ccc(OCCN2CCN(C(c3ccccc3)c3ccccc3)CC2)cc1	-14%	16%	-33%	-5%	x	-7%
COc1cccc(O)c1CN1CCC(C(=O)Nc2ccc(-c3cccc(C)c3)cc2)CC1	-36%	-10%	u	79µM*	-8%	-4%
Cc1nc(NCc2ccco2)c(C#N)c2c1COC(C)(C)C2	-10%	32%	-5%	20%	3%[59 µM]	-9%
